From paper PMC7862700, “An all-to-all approach to the identification of sequence-specific readers for epigenetic DNA modifications on cytosine”

Tests used:
Experiment in all cases: DAPPL (digital affinity profiling via proximity ligation, sequencing); 10 mM Tris-HCl pH 7.5, 50 mM NaCl, 1 mM DTT, 4% glycerol, room temperature, 30 min; GST-TFs on glutathione beads, 16-mer random dsDNA library, 0.1% formaldehyde crosslink after washing; high values mean tight binding
Conditions in all cases: protein: recombinant; tags: N-terminal GST; dsDNA, one strand shown
FLI1 = target: T1, FLI1 (Homo sapiens, UniProt Q01543 1-452)
T1 sequence: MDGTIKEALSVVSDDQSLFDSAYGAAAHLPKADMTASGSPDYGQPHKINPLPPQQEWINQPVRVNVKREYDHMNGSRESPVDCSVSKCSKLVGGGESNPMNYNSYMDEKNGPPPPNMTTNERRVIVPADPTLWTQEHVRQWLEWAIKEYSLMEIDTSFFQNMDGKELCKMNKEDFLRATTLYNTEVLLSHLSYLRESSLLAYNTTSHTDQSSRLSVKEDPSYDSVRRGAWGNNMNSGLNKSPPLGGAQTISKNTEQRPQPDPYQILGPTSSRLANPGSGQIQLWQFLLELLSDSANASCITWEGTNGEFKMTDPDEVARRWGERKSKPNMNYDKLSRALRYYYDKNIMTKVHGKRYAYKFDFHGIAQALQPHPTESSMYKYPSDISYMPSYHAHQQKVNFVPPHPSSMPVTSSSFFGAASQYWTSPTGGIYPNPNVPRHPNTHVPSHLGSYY
Procedure, shortened: (§1)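 Binding signal is each hexamer's read frequency for a factor divided by its frequency in the tag-only sample. The factors were GST-fused human transcription factors from yeast, captured on glutathione beads, DNA-barcoded and pooled with that sample. Pools were incubated with 200 nmole of a random double-stranded 16-mer DNA library in Tris/NaCl/DTT/glycerol buffer at room temperature for 30 min, then washed, crosslinked with 0.1% formaldehyde, proximity-ligated with BsaI/T4 ligase (1 h, 37 °C), PCR-amplified and sequenced on an Illumina NextSeq500.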

ELK1 = target: T2, ELK1 (Homo sapiens, UniProt P19419 1-428)
T2 sequence: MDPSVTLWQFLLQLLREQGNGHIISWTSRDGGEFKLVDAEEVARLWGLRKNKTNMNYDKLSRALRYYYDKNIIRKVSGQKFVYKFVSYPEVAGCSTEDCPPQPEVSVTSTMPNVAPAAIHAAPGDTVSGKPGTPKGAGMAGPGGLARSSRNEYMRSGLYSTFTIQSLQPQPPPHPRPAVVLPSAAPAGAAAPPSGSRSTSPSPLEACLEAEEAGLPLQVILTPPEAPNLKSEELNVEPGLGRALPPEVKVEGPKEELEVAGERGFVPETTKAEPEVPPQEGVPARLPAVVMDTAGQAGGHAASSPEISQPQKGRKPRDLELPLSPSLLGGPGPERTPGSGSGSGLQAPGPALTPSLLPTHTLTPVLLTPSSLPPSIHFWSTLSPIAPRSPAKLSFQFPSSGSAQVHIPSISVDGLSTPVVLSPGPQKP
Procedure, shortened: as §1

GABPA = target: T3, GABPA (Homo sapiens, UniProt Q06546 1-454)
T3 sequence: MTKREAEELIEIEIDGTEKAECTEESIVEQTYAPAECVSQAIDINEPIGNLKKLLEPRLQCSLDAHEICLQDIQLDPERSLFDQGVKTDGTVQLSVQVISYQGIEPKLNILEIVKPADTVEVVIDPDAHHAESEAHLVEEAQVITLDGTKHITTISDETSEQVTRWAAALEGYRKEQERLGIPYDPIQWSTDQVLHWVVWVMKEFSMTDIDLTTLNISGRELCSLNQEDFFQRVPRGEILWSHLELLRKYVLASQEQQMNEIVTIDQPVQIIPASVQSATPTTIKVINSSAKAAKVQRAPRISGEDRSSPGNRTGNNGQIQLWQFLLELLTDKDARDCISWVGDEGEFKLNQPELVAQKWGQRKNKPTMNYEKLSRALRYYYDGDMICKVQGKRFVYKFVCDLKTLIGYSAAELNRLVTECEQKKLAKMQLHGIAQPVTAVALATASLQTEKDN
Procedure, shortened: as §1

ERG = target: T4, ERG (Homo sapiens, UniProt P11308 1-479)
T4 sequence: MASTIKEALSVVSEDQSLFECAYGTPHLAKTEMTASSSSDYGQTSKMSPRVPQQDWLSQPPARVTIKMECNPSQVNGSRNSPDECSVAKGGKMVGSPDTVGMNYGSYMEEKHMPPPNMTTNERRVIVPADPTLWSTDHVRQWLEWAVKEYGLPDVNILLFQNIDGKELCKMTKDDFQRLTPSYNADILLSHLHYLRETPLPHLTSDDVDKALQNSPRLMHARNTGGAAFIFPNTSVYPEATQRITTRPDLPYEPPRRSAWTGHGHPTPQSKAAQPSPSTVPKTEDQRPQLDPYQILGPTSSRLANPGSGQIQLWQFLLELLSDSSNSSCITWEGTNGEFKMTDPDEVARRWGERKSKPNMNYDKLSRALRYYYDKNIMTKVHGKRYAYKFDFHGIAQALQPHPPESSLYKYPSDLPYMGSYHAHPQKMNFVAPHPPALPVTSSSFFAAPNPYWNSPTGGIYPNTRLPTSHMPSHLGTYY
Procedure, shortened: as §1

ELF1 = ELF1 (Homo sapiens, UniProt P32519 1-619)
Procedure, shortened: as §1

EHF = target: T5, EHF (Homo sapiens, UniProt Q9NZC4 1-300)
T5 sequence: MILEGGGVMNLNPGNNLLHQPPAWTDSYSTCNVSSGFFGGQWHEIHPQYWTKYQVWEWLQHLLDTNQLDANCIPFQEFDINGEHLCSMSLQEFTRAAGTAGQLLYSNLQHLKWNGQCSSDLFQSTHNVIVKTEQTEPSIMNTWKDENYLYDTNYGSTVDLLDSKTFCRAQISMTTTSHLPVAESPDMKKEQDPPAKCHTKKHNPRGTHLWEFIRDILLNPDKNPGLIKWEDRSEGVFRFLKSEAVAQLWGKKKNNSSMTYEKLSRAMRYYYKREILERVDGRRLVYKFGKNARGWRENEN
Procedure, shortened: as §1

SPI1 = SPI1 (Homo sapiens, UniProt P17947 1-270)
Procedure, shortened: as §1

SPIB = SPIB (Homo sapiens, UniProt Q01892 1-262)
Procedure, shortened: as §1

ELK3 = target: T6, ELK3 (Homo sapiens, UniProt P41970 1-407)
T6 sequence: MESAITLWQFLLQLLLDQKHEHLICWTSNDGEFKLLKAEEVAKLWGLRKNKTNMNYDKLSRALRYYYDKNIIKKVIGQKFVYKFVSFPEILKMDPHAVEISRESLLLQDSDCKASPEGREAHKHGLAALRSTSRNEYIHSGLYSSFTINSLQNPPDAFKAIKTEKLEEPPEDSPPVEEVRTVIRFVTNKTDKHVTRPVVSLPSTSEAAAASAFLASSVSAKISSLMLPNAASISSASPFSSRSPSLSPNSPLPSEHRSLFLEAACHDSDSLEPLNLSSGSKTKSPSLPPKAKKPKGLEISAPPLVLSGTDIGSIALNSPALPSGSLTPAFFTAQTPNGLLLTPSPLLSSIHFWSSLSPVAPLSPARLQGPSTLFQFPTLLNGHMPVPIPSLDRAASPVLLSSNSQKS
Procedure, shortened: as §1

Sequence of ELF1 (P32519 whole entry): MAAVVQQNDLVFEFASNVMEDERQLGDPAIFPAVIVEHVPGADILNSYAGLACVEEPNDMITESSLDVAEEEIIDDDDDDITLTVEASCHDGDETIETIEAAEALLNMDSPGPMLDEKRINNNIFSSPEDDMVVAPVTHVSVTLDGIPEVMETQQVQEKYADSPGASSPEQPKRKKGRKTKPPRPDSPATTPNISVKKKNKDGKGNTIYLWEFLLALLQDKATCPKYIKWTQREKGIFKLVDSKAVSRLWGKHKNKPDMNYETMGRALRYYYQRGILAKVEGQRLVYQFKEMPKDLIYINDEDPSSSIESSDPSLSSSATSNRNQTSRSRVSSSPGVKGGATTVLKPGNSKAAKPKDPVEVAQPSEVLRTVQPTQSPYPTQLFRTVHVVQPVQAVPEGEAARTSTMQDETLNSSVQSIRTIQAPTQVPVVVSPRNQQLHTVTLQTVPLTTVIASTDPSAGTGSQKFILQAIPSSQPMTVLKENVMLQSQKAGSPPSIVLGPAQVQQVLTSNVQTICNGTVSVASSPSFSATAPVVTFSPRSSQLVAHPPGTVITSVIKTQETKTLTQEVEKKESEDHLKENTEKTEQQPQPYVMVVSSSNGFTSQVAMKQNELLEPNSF
Sequence of SPIB (Q01892 whole entry): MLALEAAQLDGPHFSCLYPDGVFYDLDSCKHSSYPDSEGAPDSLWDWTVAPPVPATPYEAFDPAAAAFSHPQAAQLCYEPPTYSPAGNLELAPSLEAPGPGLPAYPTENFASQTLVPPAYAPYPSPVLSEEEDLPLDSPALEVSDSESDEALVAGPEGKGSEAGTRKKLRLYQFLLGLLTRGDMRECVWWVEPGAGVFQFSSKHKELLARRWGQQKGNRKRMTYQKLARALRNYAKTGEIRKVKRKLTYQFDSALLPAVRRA

| Sequence | binding signal (FLI1) | binding signal (ELK1) | binding signal (GABPA) | binding signal (ERG) | binding signal (ELF1) | binding signal (EHF) | binding signal (SPI1) | binding signal (SPIB) | binding signal (ELK3) |
| --- | --- | --- | --- | --- | --- | --- | --- | --- | --- |
| ACATGC | 1.31 fold enrichment (6-mer frequency, TF over GST control) | 1.2 fold enrichment (6-mer frequency, TF over GST control) | 1.33 fold enrichment (6-mer frequency, TF over GST control) | 1.24 fold enrichment (6-mer frequency, TF over GST control) | 1.36 fold enrichment (6-mer frequency, TF over GST control) | 1.24 fold enrichment (6-mer frequency, TF over GST control) | 1.19 fold enrichment (6-mer frequency, TF over GST control) | 1.2 fold enrichment (6-mer frequency, TF over GST control) | 1.34 fold enrichment (6-mer frequency, TF over GST control) |
| CTTCTC | 1.38 fold enrichment (6-mer frequency, TF over GST control) | 1.39 fold enrichment (6-mer frequency, TF over GST control) | 1.39 fold enrichment (6-mer frequency, TF over GST control) | 1.3 fold enrichment (6-mer frequency, TF over GST control) | 1.41 fold enrichment (6-mer frequency, TF over GST control) | 1.37 fold enrichment (6-mer frequency, TF over GST control) | 1.4 fold enrichment (6-mer frequency, TF over GST control) | 1.34 fold enrichment (6-mer frequency, TF over GST control) | 1.39 fold enrichment (6-mer frequency, TF over GST control) |
| CTCGTT | 1.18 fold enrichment (6-mer frequency, TF over GST control) | 1.31 fold enrichment (6-mer frequency, TF over GST control) | 1.26 fold enrichment (6-mer frequency, TF over GST control) | 1.25 fold enrichment (6-mer frequency, TF over GST control) | 1.27 fold enrichment (6-mer frequency, TF over GST control) | 1.27 fold enrichment (6-mer frequency, TF over GST control) | 1.35 fold enrichment (6-mer frequency, TF over GST control) | 1.24 fold enrichment (6-mer frequency, TF over GST control) | 1.15 fold enrichment (6-mer frequency, TF over GST control) |
| TTTTAA | 1.26 fold enrichment (6-mer frequency, TF over GST control) | 1.28 fold enrichment (6-mer frequency, TF over GST control) | 1.25 fold enrichment (6-mer frequency, TF over GST control) | 1.2 fold enrichment (6-mer frequency, TF over GST control) | 1.29 fold enrichment (6-mer frequency, TF over GST control) | 1.22 fold enrichment (6-mer frequency, TF over GST control) | 1.32 fold enrichment (6-mer frequency, TF over GST control) | 1.26 fold enrichment (6-mer frequency, TF over GST control) | 1.3 fold enrichment (6-mer frequency, TF over GST control) |
| TAATAT | 1.36 fold enrichment (6-mer frequency, TF over GST control) | 1.25 fold enrichment (6-mer frequency, TF over GST control) | 1.3 fold enrichment (6-mer frequency, TF over GST control) | 1.25 fold enrichment (6-mer frequency, TF over GST control) | 1.27 fold enrichment (6-mer frequency, TF over GST control) | 1.3 fold enrichment (6-mer frequency, TF over GST control) | 1.23 fold enrichment (6-mer frequency, TF over GST control) | 1.21 fold enrichment (6-mer frequency, TF over GST control) | 1.33 fold enrichment (6-mer frequency, TF over GST control) |
| TTTTTC | 1.21 fold enrichment (6-mer frequency, TF over GST control) | 1.15 fold enrichment (6-mer frequency, TF over GST control) | 1.32 fold enrichment (6-mer frequency, TF over GST control) | 1.14 fold enrichment (6-mer frequency, TF over GST control) | 1.22 fold enrichment (6-mer frequency, TF over GST control) | 1.23 fold enrichment (6-mer frequency, TF over GST control) | 1.33 fold enrichment (6-mer frequency, TF over GST control) | 1.14 fold enrichment (6-mer frequency, TF over GST control) | 1.39 fold enrichment (6-mer frequency, TF over GST control) |
| TGCTAA | 1.24 fold enrichment (6-mer frequency, TF over GST control) | 1.37 fold enrichment (6-mer frequency, TF over GST control) | 1.18 fold enrichment (6-mer frequency, TF over GST control) | 1.23 fold enrichment (6-mer frequency, TF over GST control) | 1.22 fold enrichment (6-mer frequency, TF over GST control) | 1.27 fold enrichment (6-mer frequency, TF over GST control) | 1.34 fold enrichment (6-mer frequency, TF over GST control) | 1.28 fold enrichment (6-mer frequency, TF over GST control) | 1.29 fold enrichment (6-mer frequency, TF over GST control) |
